FBPA coupling cs: qHTS Assay for Inhibitors of Fructose-1,6-bisphosphate Aldolase from Giardia Lamblia: Coupling assay counterscreen. coupling enzyme system counterscreen, AmpLite Red fluorescence. activity change, negative = inhibition, % at 58.2 µM, hits read low. 290,000 compounds, 0.67% hits. AID 2472, 2010; in the data active = activity change below about -30%
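Coupling enzymes only (glyceraldehyde-3-phosphate) + compound, at 57.5 uM final, 10 min RT; add substrate/coupling/AmpLite Red mix, 20 min RT; fluorescence ex 525/em 598 nm. Actives flag coupling-system interference.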
Eya2 phos inh: qHTS Assay for Inhibitors of the Phosphatase Activity of Eya2 | recombinant Eya2, OMFP fluorescence dephosphorylation (OMFP is methylfluorescein phosphate) | Potency, µM (highest dose often 76.9 µM), inactives show at the highest dose activity, negative = inhibition, actives largely listed as inhibitors | 330,000 compounds, 0.006% hits | AID 488837, 2010; note: potency is the fitted concentration of half-maximal effect
Target sequence (O00167 whole entry, looked up): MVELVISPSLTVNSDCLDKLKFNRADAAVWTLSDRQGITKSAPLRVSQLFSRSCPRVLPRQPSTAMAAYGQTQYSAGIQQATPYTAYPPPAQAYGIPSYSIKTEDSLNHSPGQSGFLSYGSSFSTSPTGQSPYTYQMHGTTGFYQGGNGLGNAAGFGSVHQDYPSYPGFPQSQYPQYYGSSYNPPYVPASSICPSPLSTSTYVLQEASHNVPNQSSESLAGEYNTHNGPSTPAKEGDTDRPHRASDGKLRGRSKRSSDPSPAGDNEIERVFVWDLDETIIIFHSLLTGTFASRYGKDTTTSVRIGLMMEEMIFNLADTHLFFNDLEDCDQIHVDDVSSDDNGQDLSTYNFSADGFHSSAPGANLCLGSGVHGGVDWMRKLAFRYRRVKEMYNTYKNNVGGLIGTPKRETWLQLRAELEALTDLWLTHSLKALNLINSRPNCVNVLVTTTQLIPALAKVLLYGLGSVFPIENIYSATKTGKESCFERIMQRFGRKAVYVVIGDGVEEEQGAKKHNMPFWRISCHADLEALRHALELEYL
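Eya2 protein (added as 0.2 uM solution) was preincubated with compound for 10 min at ambient temperature in 50 mM HEPES pH 7.5, 50 mM NaCl, 5 uM MgCl2, 0.05% BSA, 1 mM DTT. OMFP (added at 50 uM) then reacted 10 min; fluorescence read at 485/525 nm.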
PI4K2A block: qHTS for small molecular inhibitors of PI4K2A. Phosphatidylinositol 4-kinase type 2-alpha (Homo sapiens), Q9BTU6. purified PI4K2A, ADP-Glo luminescence, 1 h; active compounds read low. activity change, negative = inhibition, % at 76.9 µM. 420,000 compounds, 0.13% hits; in the data active = activity change below about -50%; inconclusive = mostly about -30% to -49%;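 note: -100% = wells without enzyme as full effect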
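ADP-Glo luminescence measured ADP generated by PI4K2A enzyme (4 ug/mL before mixing) with 1.2 mM PI substrate (pre-mix) and 300 microM ATP (pre-mix). Tris pH7.5 buffer with MgCl2, Triton X-100; 1 h reaction at ambient temperature.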
GALK inh: qHTS Assay for Inhibitors of Human Galactokinase (GALK); P51570; Purified GALK, Kinase-Glo residual ATP luminescence; 270,000 compounds, 0.007% hits; Potency, µM (top dose mostly 57.5 µM), for inactives: at the highest dose activity change, negative = inhibition, hits mostly inhibitors; note: potency is the fitted concentration of half-maximal effect
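The enzyme phosphorylates galactose (100 uM) using ATP (35 uM); inhibition is detected as higher residual ATP, quantified by bioluminescence after 1 h reaction at room temperature, pH 8.0.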
USP1 inh: Inhibitors of USP1/UAF1: Primary Screen; Ubiquitin carboxyl-terminal hydrolase 1 (Homo sapiens), O94782; 390,000 compounds, 0.23% hits; Potency, µM (top dose mostly 57.1 µM), for the others: top-dose activity change, negative = inhibition, usual class: inhibitors; recombinant USP1/UAF1, Ub-Rhodamine cleavage fluorescence; note: potency is the fitted concentration of half-maximal effect; nearly all actives have a fitted effect of over 60% in size
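In this screen, compounds sit with the deubiquitinase complex (1nM) for 15 min at room temperature before Ub-Rho is added at 150nM final. Fluorescence rise is then followed for 6 reads every 60 seconds.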
USP2a inh: qHTS Assay for Inhibitors of Ubiquitin-specific Protease USP2a Using CHOP2 as the Reporter; Ubiquitin carboxyl-terminal hydrolase 2 (Homo sapiens), O75604; USP2 core, Ub-CHOP2 coupled fluorogenic reporter, 485/531; Potency, µM (series often up to 38.3 µM), without a hit: at the top dose activity change, negative = inhibition, most hits filed as inhibitors; 330,000 compounds, 0.01% hits;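 note: potency is the fitted concentration of half-maximal effect; plate controls were DMSO wells for no effect and full inhibition by NEM control for full effect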
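USP2 core (10nM final) preincubated 30min RT with compound in 20mM Tris-HCl pH 8.0, 2mM CaCl2, 2mM beta-mercaptoethanol, 0.05% CHAPS; 25nM Ub-CHOP2 plus 25nM reporter substrate added, fluorescence (Ex485/Em531) read after 60min.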
An asterisk follows results filed as active; ? = inconclusive; . = not tested or not shown; ! = not confirmed by another sample. Most compounds without a hit are left out; they make up all but 0.71% or so of the library. Unless noted, calls come from the whole dose curve; as a rule, active = well fitted curve in the direction sought with a large enough effect; inconclusive = small, poorly fitted or top-dose-only effect, or another doubt; inactive = no such curve, though single readings can be large; an effect the other way counts as inactive or inconclusive. Unless noted, % is set by controls: 0 for no effect and ±100 for the full control effect.

SMILES	FBPA coupling cs	Eya2 phos inh	PI4K2A block	GALK inh	USP1 inh	USP2a inh
Cc1cccc2sc(NNC(=O)c3cc(=O)c4ccccc4o3)nc12	-8	-4%	-5	1%	?	0%
COc1ccc(/C=N/Nc2cc(=O)n(C)c(=O)n2C)cc1OC	-35*	1%	-13	2%	-14%	-4%
O=Nc1ccc(O)c2ncccc12	-35*!	0%	-8	4%	-20%	2%
Cc1ccsc1C1C2=C(CCCC2=O)Nc2ncnn21 (centres undefined)	-30*	-4%	-1	0%	-2%	0%
O=C(NN=Cc1cccc([N+](=O)[O-])c1)c1cccc2ccccc12	.	.	8	.	-2%	.
CCN1/C(=C/c2cc[n+](C)cc2)C=Cc2cc(C)ccc21	-50*	7%	-13	2%	?	-1%
COc1ccc(OC)c(/C=N/c2oc(-c3ccco3)c(-c3ccco3)c2C#N)c1	-44*	8%	-13	-1%	-7%	4%
CCc1ccc(NC(=O)C(C)OC(=O)c2cccc(S(=O)(=O)N3CCc4ccccc4C3)c2)cc1 (centres undefined)	-45*	0%	0	0%	-10%	-12%
CCOc1ccc(-n2c(SCc3ccc(C#N)cc3)nnc2-c2ccco2)cc1	.	.	-8	.	.	.
CNCc1ccccc1Sc1ccc(O)c(O)c1	-40*	4%	1	2%	-5%	1%
Cc1ccc2sc(NNC(=O)c3cc(=O)c4ccccc4o3)nc2c1C	-47*	-6%	3	0%	32µM*	-2%
O=C(N=Nc1c(O)[nH]c2ccccc12)c1cc(NS(=O)(=O)c2cccs2)cc(NS(=O)(=O)c2cccs2)c1	-1	1%	-51*	-2%	-3%	0%
NS(=O)(=O)c1cc2c(cc1Cl)CN(C1CCCCC1)C2=O	.	.	1	.	.	.
NS(=O)(=O)c1cc(C(=O)NN2C[C@H]3[C@H]4CCC(C4)[C@H]3C2)ccc1Cl	.	.	1	.	.	.
Cc1cc(C)c(S(=O)(=O)/N=C2/C=C(SCC(=O)O)C(=O)c3ccccc32)cc1C	-46*	-9%	-53*	0%	25µM*	0%
CCN(CC)C(=O)c1sc2nc(-c3cccs3)cc(-c3cccs3)c2c1N	0	20%	1	-4%	?	3%
CSc1nsc(/C=C/Nc2ccc(O)cc2C)c1C#N	-33*	8%	-8	12%	?	-1%
CN1C(=O)c2cc(NS(C)(=O)=O)ccc2OC[C@H]2O[C@@H](CC(=O)NCc3ccc(-c4ccccc4)cc3)CC[C@@H]21	.	.	-3	.	.	.
CCCCCCCCCCCCOCCOCCOCCOCCOCCOCCOCCOCCOCCO	3	.	-1	.	.	.
C=C1N(C)c2cc([N+](=O)[O-])c(N)cc2C1(C)C	-41*	-19%	-18	2%	-14%	1%
COc1cc(/C=C(\C#N)C(N)=O)ccc1OCc1c(C)no[n+]1[O-]	0	22%	2	.	-25%	-4%
CC(=O)Nc1ccc(N2CCCC2)cc1	-32*	7%	-1	-2%	-7%	-5%
CCCCC(CC)CNC(=O)CC(C)OC(=O)CCC(=O)O (centres undefined)	.	.	1	.	.	.
Cc1ccc(C2C(C#N)=C(N)SC(N)=C2C#N)cc1	-16	-5%	-3	-8%	?	3%
CCOc1ccc(NC(=O)Nc2cc(C(C)C)c(O)cc2C)cc1	-3	10%	0	4%	-10%	1%
SMILES	FBPA coupling cs	Eya2 phos inh	PI4K2A block	GALK inh	USP1 inh	USP2a inh
Cc1coc2c1c(C)cc1oc(=O)c(Cc3ccccc3)c(C)c12	-3	-3%	-84*	1%	-8%	-2%
CCOc1ccccc1CNc1ccc(O)cc1	-39*	6%	-27	0%	16µM*	-1%
Cc1c(C(=O)O)oc2c1/C(=N\O)CCC2	3	-2%	58	-1%	-8%	-2%
Cc1ccc(/C=N/NC(=O)CSc2nc3ccccc3n2C)s1	-32*	-13%	4	.	-9%	2%
Cc1nnc(C)c2c(C)n(-c3ccccc3N)c(C)c12	-40*	7%	5	1%	-16%	3%
O=C(NC1CCCCN(Cc2ccc(Cl)cc2)C1=O)c1cccc2nsnc12 (centres undefined)	.	.	-6	.	.	.
CCNC1=C(Cl)C(=O)c2ccccc2C1=O	-33*	6%	-13	3%	?	?
Cc1cc2nc(-c3ccc[nH]c3=O)[nH]c2cc1C	-2	3%	-66*	.	-10%	2%
CN(C)[C@H]1C(=O)C(C(=O)NCN2CCCC2)=C(O)[C@]2(O)C(=O)C3=C(O)c4c(O)cccc4[C@@](C)(O)[C@H]3C[C@@H]12	-36*	.	.	.	.	.
O=C(c1cccnc1Cl)N1CCC(Oc2cccnc2)CC1	.	.	2	.	.	.
CCn1c(SCC(=O)Nc2ccc(S(=O)(=O)Nc3cc(C)nc(C)n3)cc2)nc2sc(C)c(C)c2c1=O	.	.	2	.	.	.
NS(=O)(=O)c1ccc(NC2=CC(=O)C(=O)c3ccccc32)cc1	-71*	15%	?	?	8.9µM*	-3%
Cn1cc(C(=O)[C@@H]2CCc3nc[nH]c3C2)c2ccccc21	.	.	-4	.	.	.
Cc1ccc(C)c2[nH]c(=O)c(CN(CCN3CCOCC3)Cc3nnnn3CC3CCCO3)cc12 (centres undefined)	0	-7%	9	2%	-6%	1%
CC(=O)SC[C@@H](C)C(=O)N1CCC[C@H]1C(=O)N[C@@H](Cc1ccccc1)C(=O)O	.	.	4	.	.	.
O=C(O)c1ccc(NC2=C/C(=N/S(=O)(=O)c3cccs3)c3ccccc3C2=O)cc1	.	.	-52*	.	5µM*	.
O=C(NCCc1cccc(F)c1)c1cc2ccccn2n1	.	.	1	.	.	.
O=[N+]([O-])c1ccc(Sc2cccc[n+]2[O-])c2nonc12	-80*	-1%	?	2%	?	8%
CC(C)c1cc[n+](-c2nc([O-])sc2C=O)cc1	-40*	17%	-2	1%	-20%	5%
O=C(O)c1cccc2cccc(-c3c4ccc(=O)c(O)c-4oc4c(O)c(O)ccc34)c12	.	.	-55*	.	?	.
N#CC1=C(N)OC2=C(C(=O)CCC2)C1c1ccccc1 (centres undefined)	-3	-3%	1	6%	-8%	-1%
O=c1oc2c(O)c(O)cc3c(=O)oc4c(O)c(O)cc1c4c23	-79*!	0%	-23	.	?	1.1µM*

Screens (PubChem BioAssay)
